# In PubChem BioAssay (NCATS):
# Inconclusive results are not listed. Entries that show only a call come without a potency. A number with no mark means an inactive call. Activity calls are given as the source filed them. Calls come from the whole dose curve; as a rule, active = well fitted curve in the direction sought with a large enough effect; inconclusive = small, poorly fitted or top-dose-only effect, or another doubt; inactive = no such curve, though single readings can be large; an effect the other way counts as inactive or inconclusive.
# Columns and labels:
# C33A = assay: Primary qHTS to identify gynecologic anti-cancer compounds using libraries of approved drugs and bioactive compounds (AID 1345084); conditions: Gynecologic cancer cell panel viability, ATPlite luminescence, 48 h; series mostly up to 57.5 µM; note: nearly all actives have a fitted effect of over 55% in size
# How it was run: (§1)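 48 h compound exposure at 37 C, 5% CO2; five-point qHTS. ATPlite luminescence readout of cell ATP.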
# CAOV3 = assay: as above; conditions: Gynecologic cancer cell panel viability, ATPlite luminescence, 48 h; series mostly up to 57.5 µM
# How it was run: as §1
# CASKI = assay: as above; conditions: Gynecologic cancer cell panel viability, ATPlite luminescence, 48 h; series mostly up to 57.5 µM
# How it was run: as §1
# HeLa = assay: as above; conditions: Gynecologic cancer cell panel viability, ATPlite luminescence, 48 h; series mostly up to 57.5 µM
# How it was run: as §1
# Hek293T = assay: as above; conditions: Gynecologic cancer cell panel viability, ATPlite luminescence, 48 h, control line for the selectivity index; series mostly up to 57.5 µM
# How it was run: as §1
# JEG-3 = assay: as above; conditions: Gynecologic cancer cell panel viability, ATPlite luminescence, 48 h; series mostly up to 57.5 µM
# How it was run: as §1
# SKOV3 = assay: as above; conditions: Gynecologic cancer cell panel viability, ATPlite luminescence, 48 h; series mostly up to 57.5 µM
# How it was run: as §1
# Tov112D = assay: as above; conditions: Gynecologic cancer cell panel viability, ATPlite luminescence, 48 h; series mostly up to 57.5 µM
# How it was run: as §1
# Es-2 = assay: as above; conditions: Gynecologic cancer cell panel viability, ATPlite luminescence, 48 h; series mostly up to 57.5 µM
# How it was run: as §1
# OV90 = assay: as above; conditions: Gynecologic cancer cell panel viability, ATPlite luminescence, 48 h; series mostly up to 57.5 µM
# How it was run: as §1
# PA-1 = assay: as above; conditions: Gynecologic cancer cell panel viability, ATPlite luminescence, 48 h; series mostly up to 57.5 µM
# How it was run: as §1
# [1] = qHTS assay to identify inhibitors of the type 1 interferon - major histocompatibility complex class I in skeletal muscle: Counter screen cell viability and HiBit confirmation (AID 1347412); conditions: iHSKM muscle cells + IFN-b, HiBiT or CellTiter-Glo, 24 h; note: nearly all actives have a fitted effect of over 60% in size
# How it was run: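 Duplicate plates, pinned identically: one read for HiBiT-tagged endogenous HLA-B luminescence, the other for ATP-content viability via CellTiter Glo. Cells were genome-engineered human myoblasts given 4 ng/ml IFN-b; compounds 12-pt, 1:3 from 46 uM final; 24 hr exposure.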
# Tov-21-G = assay: Primary qHTS to identify gynecologic anti-cancer compounds using libraries of approved drugs and bioactive compounds (AID 1345084); conditions: Gynecologic cancer cell panel viability, ATPlite luminescence, 48 h; series mostly up to 57.5 µM; note: nearly all actives have a fitted effect of over 55% in size
# How it was run: as §1
# Potency is the fitted concentration of half-maximal effect.
Structure (SMILES),Potency (C33A),Potency (CAOV3),Potency (CASKI),Potency (HeLa),Potency (Hek293T),Potency (JEG-3),Potency (SKOV3),Potency (Tov112D),Potency (Es-2),Potency (OV90),Potency (PA-1),Potency ([1]; HiBiT),Potency ([1]; Viability),Potency (Tov-21-G),"activity change, negative = inhibition ([1]; Viability, at 45.9 µM (top of the series))"
O=C(NOCC(O)CO)c1ccc(F)c(F)c1Nc1ccc(I)cc1F (configuration not stated),inactive,inactive,inactive,inactive,inactive,inactive,inactive,inactive,–,–,–,–,–,–,–
CNC(=O)c1ccccc1Nc1cc(Nc2ccc(N3CCOCC3)cc2OC)ncc1C(F)(F)F,inactive,inactive,inactive,–,inactive,inactive,inactive,inactive,inactive,inactive,15.8 µM (active),–,–,–,–
CCN1CCN(Cc2ccc(Nc3ncc(F)c(-c4cc(F)c5nc(C)n(C(C)C)c5c4)n3)nc2)CC1,inactive,inactive,inactive,–,inactive,inactive,–,inactive,inactive,inactive,–,8.83 µM (active),22.2 µM (active),–,–
C=CC(C)(C)c1[nH]c2cc3c(cc2c1CC1NC(=O)C2=CCCN2C1=O)C=CC(C)(C)O3 (configuration not stated),inactive,inactive,inactive,inactive,inactive,inactive,inactive,inactive,–,inactive,–,–,–,inactive,–
O=C(NCc1cccc(O)c1)Nc1nc(-c2ccncc2)cs1,inactive,inactive,inactive,–,inactive,inactive,inactive,inactive,inactive,inactive,inactive,–,–,inactive,–
CC(=O)O[C@@H]1C[C@H](O)[C@@]23CO[C@H](O)[C@]1(C)C2C[C@@H](O)[C@]1(C)C3C(=O)[C@H](OC(C)=O)[C@@]2(C)[C@H](c3ccoc3)C[C@H]3O[C@]321 (some centres not stated),1.12 µM (active),1.12 µM (active),inactive,–,2.51 µM (active),inactive,–,0.316 µM (active),0.501 µM (active),–,0.562 µM (active),–,–,–,–
CC(C)NCC(C(=O)N1CCN(c2ncnc3c2C(C)CC3O)CC1)c1ccc(Cl)cc1 (configuration not stated),3.98 µM (active),inactive,inactive,inactive,–,–,–,inactive,inactive,–,inactive,–,–,0.794 µM (active),–
Cc1cc2c(F)c(Oc3ncnn4cc(OCC(C)O)c(C)c34)ccc2[nH]1 (configuration not stated),inactive,inactive,inactive,–,–,–,inactive,inactive,inactive,inactive,–,–,–,inactive,–
Cc1cccc2c1NC(=O)C2(c1ccc(O)cc1)c1ccc(O)cc1,inactive,inactive,inactive,–,–,inactive,inactive,–,inactive,–,–,–,–,–,–
COc1ccc2c(OC)c3ccoc3nc2c1OC,inactive,inactive,inactive,–,inactive,inactive,inactive,inactive,inactive,inactive,inactive,–,–,inactive,–
Cc1ncc(CCCN(C)C)cc1Nc1ncc2c(n1)-c1ccc(C(F)(F)F)cc1NC(=S)C2,inactive,inactive,inactive,–,–,inactive,–,–,–,–,–,–,–,inactive,–
CC(=O)O[C@@](C)(C(=O)/C=C/C(C)(C)O)[C@H]1[C@H](O)C[C@@]2(C)[C@@H]3CC=C4[C@@H](C=C(O)C(=O)C4(C)C)[C@]3(C)C(=O)C[C@]12C,inactive,0.282 µM (active),4.47 µM (active),2.51 µM (active),–,inactive,–,–,–,4.47 µM (active),11.2 µM (active),–,–,2.82 µM (active),–
CC[C@@H](N)CNc1ccnc(-c2cc(-c3cnn(C)c3)ccc2O)n1,8.91 µM (active),inactive,3.98 µM (active),–,11.2 µM (active),12.6 µM (active),–,10 µM (active),20 µM (active),–,7.94 µM (active),–,–,8.91 µM (active),–
CCCCNc1ccc(-c2ccc(CN3CCOCC3)cn2)c(NC2CCC(O)CC2)c1 (configuration not stated),inactive,1.78 µM (active),inactive,–,inactive,inactive,inactive,inactive,inactive,inactive,–,–,–,inactive,–
C=C1C(=O)O[C@@H]2C/C(C)=C\C(=O)/C=C(\C)[C@@H](OC(=O)/C(C)=C\C)[C@H](O)[C@@H]12,10 µM (active),7.94 µM (active),inactive,–,7.94 µM (active),7.08 µM (active),11.2 µM (active),11.2 µM (active),4.47 µM (active),–,2.82 µM (active),–,–,7.94 µM (active),–
Cc1ccc(-c2ccc3ncc4c(c3n2)n(C2CCN(C(=O)[C@H](C)O)CC2)c(=O)n4C)cn1,0.282 µM (active),0.708 µM (active),0.794 µM (active),1 µM (active),0.355 µM (active),7.08 µM (active),1.41 µM (active),0.0891 µM (active),–,–,0.631 µM (active),–,–,–,–
Cc1cnc(Nc2ccc(F)cc2Cl)nc1-c1c[nH]c(C(=O)NC(CO)c2cccc(Cl)c2)c1 (configuration not stated),inactive,inactive,inactive,–,inactive,inactive,inactive,inactive,inactive,–,8.91 µM (active),–,–,–,–
Cc1c(CN2CCN(C(=O)C(C)O)CC2)sc2c(N3CCOCC3)nc(-c3cnc(N)nc3)nc12 (configuration not stated),2 µM (active),1.41 µM (active),1.26 µM (active),–,0.891 µM (active),–,1 µM (active),–,–,1.78 µM (active),–,–,–,2.24 µM (active),–
C=C(C)C(=O)O[C@H]1C[C@@](C)(O)C(=O)CC(O)/C(C)=C\[C@H]2OC(=O)C(=C)[C@H]12 (some centres not stated),inactive,inactive,inactive,inactive,inactive,inactive,–,inactive,–,inactive,–,–,–,–,–
N#Cc1ccc(-c2cnc3[nH]cc(NC(=O)c4cccnc4)c3c2)cc1,inactive,inactive,inactive,–,inactive,inactive,–,inactive,–,–,–,–,–,–,–
C=C(C(=O)OC)C1C(O)CC2(C)C(O)CCC(=O)C2C1O (configuration not stated),inactive,inactive,inactive,–,inactive,inactive,–,–,–,inactive,–,–,–,–,–
COc1cc2c(cc1OC)N1C(=O)C[C@]34C=CCN5CC[C@@H]2[C@@H](CC3)[C@]514,inactive,inactive,–,inactive,inactive,inactive,inactive,inactive,inactive,inactive,inactive,–,–,inactive,–
O=C1NC(=O)C(c2cn3c4c(cccc24)CCC3)C1c1c[nH]c2ccccc12 (configuration not stated),20 µM (active),inactive,inactive,3.16 µM (active),–,–,–,5.01 µM (active),10 µM (active),–,3.16 µM (active),–,–,–,–
C(#Cc1nc2ncccc2nc1OCCN1CCCC1)c1ccccc1,7.08 µM (active),7.08 µM (active),17.8 µM (active),–,10 µM (active),–,14.1 µM (active),14.1 µM (active),3.55 µM (active),–,6.31 µM (active),–,–,14.1 µM (active),–
CC1(C)CC[C@]2(C(=O)O[C@@H]3O[C@H](CO)[C@@H](O)[C@H](O)[C@H]3O)CC[C@]3(C)C(=CCC4[C@@]5(C)C[C@@H](O)[C@H](O)[C@@](C)(CO)C5CC[C@]43C)C2[C@@H]1O (some centres not stated),inactive,inactive,inactive,inactive,inactive,inactive,inactive,inactive,–,inactive,inactive,–,–,inactive,–
COCCN1CCN(Cc2ccc(-c3n[nH]c4c3C(=O)c3c(NC(=O)NN5CCOCC5)cccc3-4)cc2)CC1,inactive,inactive,0.282 µM (active),–,0.178 µM (active),inactive,–,0.316 µM (active),0.316 µM (active),inactive,0.251 µM (active),0.0701 µM (active),–,0.282 µM (active),44.8%
CN1C2CCC1CC(OC(=O)[C@H](CO)c1ccccc1)C2 (some centres not stated),inactive,inactive,inactive,–,inactive,inactive,–,–,–,–,–,–,–,–,–
CC(C)c1cccc2c(-c3ccccc3)cc(-c3ccc(-c4ccc(C(=O)O)cc4)[nH]3)nc12,inactive,inactive,–,inactive,inactive,inactive,inactive,–,inactive,inactive,inactive,–,–,–,–
Cc1cc(Nc2ccc(NC(=O)c3ccc(Nc4ccnc5ccccc45)cc3)cc2)nc(N)n1,5.62 µM (active),2.24 µM (active),3.55 µM (active),11.2 µM (active),25.1 µM (active),28.2 µM (active),3.98 µM (active),25.1 µM (active),–,3.98 µM (active),20 µM (active),–,–,10 µM (active),–
